# PubChem BioAssay (Tox21)
# Several values for one entry are separate records, joined by “and”; a condition that tells them apart may be missing. Identical values can stand only once. Records with an inconclusive call do not appear. Where a call stands in place of a potency, no number is given. A structure can be active in one record and inactive in another. Activity calls are given as the source filed them. Unless noted, calls follow the shape of the full dose curve.
# How the values were obtained:
# [1] = Nuclear factor erythroid 2-related factor 2/antioxidant responsive element (Nrf2/ARE) small molecule agonists: qHTS cell viability counter screen in human keratinocytes (AID 1919968; active = well fitted curve in the direction sought with a large enough effect in the repeat runs; an effect the other way counts as inactive or inconclusive; also: nearly all actives have a fitted effect of over 55% in size; also: potency is read from the fitted curve at half-maximal effect)
# Outline: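 Stably transfected HaCaT (KeratinoSens), 1,500/well. Test agents in DMSO were applied for 23 h, 37 C/5% CO2. CellTiter-Fluor was incubated 1 h before the fluorescence read.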
# [2] = Nuclear factor erythroid 2-related factor 2/antioxidant responsive element (Nrf2/ARE) small molecule agonists: luciferase reporter gene qHTS assay in human keratinocytes (AID 1919969); also: nearly all actives have a fitted effect of over 35% in size; also: potency is read from the fitted curve at half-maximal effect
# [3] = molecular target: Gonadotropin-releasing hormone receptor (Homo sapiens) (UniProt P30968); assay: Human gonadotropin-releasing hormone receptor (GnRHR) small molecule agonists, calcium flux assay in GnRHR-HEK293 cells (AID 1920063); also: nearly all actives have a fitted effect of over 35% in size
# Outline: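 Stable human GnRHR HEK293 line. 18 h plating, then calcium dye for 1 h at 37 C. Agonist-mode compound addition from DMSO stocks; fluorescence monitored 3 min.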
# [4] = molecular target: KiSS-1 receptor (Homo sapiens) (UniProt Q969F8); assay: Human kisspeptin (KISS1R) small molecule agonists, calcium flux assay in KISS1R-HEK293 cells (AID 1920064; active = well fitted curve in the direction sought with a large enough effect in the repeat runs; an effect the other way counts as inactive or inconclusive)
# Outline: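 After overnight (18 h) culture at 37 C/5% CO2, human KISS1R-HEK293 cells received calcium dye for 1 h, then test compound; emission at 540 nm (excitation 480 nm) was tracked for 3 min.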
# [5] = G protein-coupled receptor (GPCR) small molecule agonists, calcium flux assay: HEK293 wild type cell line counter screen (AID 1920065)
# Outline: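 Following 18 h incubation at 37 C/5% CO2, plates got calcium dye for 1 h; compounds, ATP or DMSO were then pinned in and fluorescence followed kinetically (480/540 nm).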
# [6] = p53 small molecule agonists, cell-based qHTS assay with human liver microsomes (AID 1963577)
# Outline: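 p53RE-bla reporter cells were pre-incubated 5 h at 37 C, then treated with compounds plus human liver microsomes (0.5 mg/mL final) and NADPH (0.5 mg/mL final) for 16 h at 37 C. Beta-lactamase activity was read by LiveBLAzer fluorescence after 2 h at room temperature.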
# [7] = p53 small molecule agonists, cell-based qHTS assay with rat liver microsomes (AID 1963578)
# Outline: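 p53RE-bla cells were exposed to compounds together with rat liver microsomes (0.5 mg/mL final) and NADPH (0.5 mg/mL final) for 16 h at 37 C, then read by LiveBLAzer beta-lactamase fluorescence after 2 h at room temperature.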
# [8] = p53 small molecule agonists, cell-based qHTS assay with human liver microsomes: qHTS cell viability counter screen (AID 1963579); also: nearly all actives have a fitted effect of over 45% in size; also: potency is read from the fitted curve at half-maximal effect
# Outline: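 p53RE-bla cells (4,000/well) were pre-incubated 5 h at 37 C, then given compounds in DMSO plus human liver microsomes (0.5 mg/mL final) and NADPH (0.5 mg/mL final) for 16 h at 37 C. Viability was read by CellTiter-Glo luminescence.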
# [9] = p53 small molecule agonists, cell-based qHTS assay with rat liver microsomes: qHTS cell viability counter screen (AID 1963580); also: nearly all actives have a fitted effect of over 45% in size; also: potency is read from the fitted curve at half-maximal effect
# Outline: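 Luminescent ATP readout (CellTiter-Glo, 30 min at room temperature) reports viability of p53RE-bla HCT-116 cells after 16 h at 37 C with test compounds under metabolic activation by rat liver microsomes and NADPH at 0.5 mg/mL final each.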
# [10] = p53 small molecule agonists, cell-based qHTS assay: qHTS cell viability counter screen (AID 1963581); also: nearly all actives have a fitted effect of over 45% in size; also: potency is read from the fitted curve at half-maximal effect
# Outline: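 qHTS counter screen: 16 h compound exposure at 37 C of p53RE-bla HCT-116 cells (4,000 per well, seeded 5 h prior), cell viability by ATP luminescence.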
# [11] = molecular target: 5-hydroxytryptamine receptor 2A (Homo sapiens) (UniProt P28223); assay: 5-hydroxytryptamine receptor 2A (HTR2A) small molecule antagonists, cell-based qHTS assay (AID 1963586); also: nearly all actives have a fitted effect of over 45% in size; also: potency is read from the fitted curve at half-maximal effect
# Outline: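 CHO cells stably expressing human HTR2A were plated for 18 h at 37 C, then loaded with calcium dye for 1 h. Compounds were preincubated 5 min at room temperature before DOI (4 nM solution) was added. Kinetic fluorescence was read for 3 min.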
# [12] = molecular target: 5-hydroxytryptamine receptor 2A (Homo sapiens) (UniProt P28223); assay: 5-hydroxytryptamine receptor 2A (HTR2A) small molecule agonists, cell-based qHTS assay (AID 1963587); also: nearly all actives have a fitted effect of over 30% in size; also: potency is read from the fitted curve at half-maximal effect
# Outline: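 HTR2A-CHO cells, plated 18 h at 37 C/5% CO2, dye-loaded 1 h at 37 C; compounds in DMSO added by pin tool (agonist mode). Intracellular calcium flux read as kinetic fluorescence on FDSS over 2 min at 1 s intervals.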
# [13] = molecular target: Muscarinic acetylcholine receptor M1 (Homo sapiens) (UniProt P11229); assay: Cholinergic receptor muscarinic 1 (CHRM1) small molecule antagonists, cell-based qHTS assay (AID 1963588); also: nearly all actives have a fitted effect of over 40% in size
# Outline: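 Compounds were tested at 15 concentrations in three independent runs. Dye-loaded CHRM1-CHO cells were exposed 5 min at room temperature before stimulation by acetylcholine added at 50nM. Intracellular calcium was read kinetically on FDSS for 3 min.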
# [14] = molecular target: Muscarinic acetylcholine receptor M1 (Homo sapiens) (UniProt P11229); assay: Cholinergic receptor muscarinic 1 (CHRM1) small molecule agonists, cell-based qHTS assay (AID 1963589); also: nearly all actives have a fitted effect of over 35% in size
# Outline: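 Kinetic fluorescence (1 s intervals) of calcium-sensitive dye in human M1 CHO cells after compound addition; cells pre-incubated 18 h at 37 C/5% CO2 and dye-loaded 1 h.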
# [15] = molecular target: Beta-2 adrenergic receptor (Homo sapiens) (UniProt P07550); assay: Adrenergic beta2 receptor (ADRB2) small molecule antagonists, cell-based qHTS assay (AID 1963592); also: series mostly up to about 92 µM; nearly all actives have a fitted effect of over 50% in size
# Outline: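 Assay format: CHO-ADRB2 cells, 18-20hr seeding at 37C/5% CO2, then compound plus 1nM isoproterenol agonist mix for 0.5hr RT. Homogeneous time-resolved fluorescence cAMP detection after 1hr, expressed as 665/615 nm ratio.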
# [16] = molecular target: D(2) dopamine receptor (Homo sapiens) (UniProt P14416); assay: Dopamine D2 receptor (DRD2) small molecule agonists, cell-based qHTS assay (AID 1963594); also: nearly all actives have a fitted effect of over 35% in size; also: potency is read from the fitted curve at half-maximal effect
# Outline: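 HEK293 cells stably expressing DRD2 were cultured 24 h at 37 C, then given Ro20-1724 (0.1 mM final) and compounds for 10 min at room temperature. NKH477 (200nM) was then added for 30 min. cAMP was read by HTRF.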
# [17] = molecular target: D(2) dopamine receptor (Homo sapiens) (UniProt P14416); assay: Dopamine D2 receptor (DRD2) small molecule antagonists, cell-based qHTS assay (AID 1963595; active = well fitted inhibition curve with a large enough effect in the signal ratio in the repeat runs, with a control signal flat; the % refers to the signal ratio)
# Outline: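 Antagonist mode in DRD2-HEK293 cells: after compound addition with 0.1 mM Ro20-1724, cells received quinpirole (12 nM) and NKH477 (200 nM) for 30 min at room temperature; HTRF cAMP read after 1 h detection.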
# [18] = cAMP Responsive Elements (CRE) small molecule agonists, cell-based qHTS assay (AID 1963590)
# Outline: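 Test agents in DMSO were incubated 3 h at 37 C/5% CO2 with CRE-bla HEK 293T cells seeded 18 h earlier; LiveBLAzer B/G FRET substrate was added and read after 2 h at room temperature.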
# [19] = cAMP Responsive Elements (CRE) small molecule antagonists, cell-based qHTS assay (AID 1963591; active = well fitted inhibition curve with a large enough effect in the signal ratio in the repeat runs, not every such curve was filed as active; the % refers to the signal ratio)
# Outline: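 Reporter line CRE-bla HEK 293T in dialyzed-FBS DMEM; cells preincubated 18 h, treated 3 h with compound plus NKH477 (0.25 uM final); LiveBLAzer FRET, 2 h RT.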
# [20] = p53 small molecule agonists, cell-based qHTS assay (AID 1963582; active = well fitted activation curve with a large enough effect in the signal ratio in the repeat runs, not every such curve was filed as active; the % refers to the signal ratio)
# Outline: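 Measured: fluorescence from cleaved LiveBLAzer substrate. System: p53RE-bla cells, 16 h compound treatment at 37 C, 2 h substrate step at room temperature.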
# Sequence of D(2) dopamine receptor (Homo sapiens) (P14416 whole entry, looked up): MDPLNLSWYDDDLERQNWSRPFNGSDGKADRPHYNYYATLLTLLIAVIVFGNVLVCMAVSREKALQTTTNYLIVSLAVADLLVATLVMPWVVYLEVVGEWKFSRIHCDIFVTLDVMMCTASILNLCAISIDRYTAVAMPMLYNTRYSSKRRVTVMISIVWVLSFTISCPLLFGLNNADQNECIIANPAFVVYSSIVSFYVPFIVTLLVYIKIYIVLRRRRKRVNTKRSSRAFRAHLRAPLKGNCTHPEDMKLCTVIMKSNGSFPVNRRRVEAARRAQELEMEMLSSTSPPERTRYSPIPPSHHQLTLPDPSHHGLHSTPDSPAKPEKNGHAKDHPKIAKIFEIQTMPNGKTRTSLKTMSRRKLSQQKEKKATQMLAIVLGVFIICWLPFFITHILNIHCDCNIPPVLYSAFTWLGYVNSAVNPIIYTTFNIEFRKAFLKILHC
# Sequence of 5-hydroxytryptamine receptor 2A (Homo sapiens) (P28223 whole entry, looked up): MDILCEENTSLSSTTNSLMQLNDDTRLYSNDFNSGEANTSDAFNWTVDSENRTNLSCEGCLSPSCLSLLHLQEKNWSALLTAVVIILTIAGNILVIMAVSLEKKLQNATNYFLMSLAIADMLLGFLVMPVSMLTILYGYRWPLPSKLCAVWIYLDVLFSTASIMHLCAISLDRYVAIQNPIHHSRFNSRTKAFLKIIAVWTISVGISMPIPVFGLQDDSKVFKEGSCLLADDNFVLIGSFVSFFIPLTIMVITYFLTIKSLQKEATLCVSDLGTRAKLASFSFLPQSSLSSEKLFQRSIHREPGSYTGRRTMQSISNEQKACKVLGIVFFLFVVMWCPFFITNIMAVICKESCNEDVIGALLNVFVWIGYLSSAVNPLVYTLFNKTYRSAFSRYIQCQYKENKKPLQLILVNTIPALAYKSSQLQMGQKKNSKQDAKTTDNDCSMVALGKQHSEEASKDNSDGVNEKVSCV
# Sequence of Gonadotropin-releasing hormone receptor (Homo sapiens) (P30968 whole entry, looked up): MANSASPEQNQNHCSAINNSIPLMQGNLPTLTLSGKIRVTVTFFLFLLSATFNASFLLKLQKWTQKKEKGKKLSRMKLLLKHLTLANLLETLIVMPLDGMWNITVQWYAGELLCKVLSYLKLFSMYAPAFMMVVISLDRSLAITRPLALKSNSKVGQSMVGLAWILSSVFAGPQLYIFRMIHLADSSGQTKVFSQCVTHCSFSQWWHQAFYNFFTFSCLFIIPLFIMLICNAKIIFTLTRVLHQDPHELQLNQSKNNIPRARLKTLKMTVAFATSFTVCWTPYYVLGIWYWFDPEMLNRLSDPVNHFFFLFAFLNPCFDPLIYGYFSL
# Sequence of KiSS-1 receptor (Homo sapiens) (Q969F8 whole entry, looked up): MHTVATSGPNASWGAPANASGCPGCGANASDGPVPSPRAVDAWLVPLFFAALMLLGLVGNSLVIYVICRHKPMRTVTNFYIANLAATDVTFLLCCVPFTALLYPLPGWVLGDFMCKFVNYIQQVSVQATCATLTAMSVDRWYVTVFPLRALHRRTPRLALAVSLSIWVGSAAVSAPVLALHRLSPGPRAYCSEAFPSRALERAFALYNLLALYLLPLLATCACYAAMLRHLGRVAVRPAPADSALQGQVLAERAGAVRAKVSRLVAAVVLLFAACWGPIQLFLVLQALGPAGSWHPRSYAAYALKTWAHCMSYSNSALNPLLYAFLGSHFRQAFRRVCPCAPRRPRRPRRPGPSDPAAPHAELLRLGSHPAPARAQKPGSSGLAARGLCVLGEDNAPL
# Sequence of Muscarinic acetylcholine receptor M1 (Homo sapiens) (P11229 whole entry, looked up): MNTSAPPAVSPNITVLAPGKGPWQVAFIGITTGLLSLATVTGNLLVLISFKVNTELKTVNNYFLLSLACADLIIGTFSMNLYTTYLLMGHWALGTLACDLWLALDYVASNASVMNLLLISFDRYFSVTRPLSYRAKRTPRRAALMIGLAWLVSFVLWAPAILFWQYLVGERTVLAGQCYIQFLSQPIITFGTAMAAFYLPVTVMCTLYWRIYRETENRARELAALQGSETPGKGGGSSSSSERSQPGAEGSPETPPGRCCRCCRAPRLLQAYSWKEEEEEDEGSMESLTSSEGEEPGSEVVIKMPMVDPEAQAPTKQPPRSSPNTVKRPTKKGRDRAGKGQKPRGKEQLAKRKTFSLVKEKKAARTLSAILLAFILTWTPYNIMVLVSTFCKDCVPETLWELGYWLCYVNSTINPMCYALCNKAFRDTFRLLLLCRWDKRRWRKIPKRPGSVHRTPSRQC
# Sequence of Beta-2 adrenergic receptor (Homo sapiens) (P07550 whole entry, looked up): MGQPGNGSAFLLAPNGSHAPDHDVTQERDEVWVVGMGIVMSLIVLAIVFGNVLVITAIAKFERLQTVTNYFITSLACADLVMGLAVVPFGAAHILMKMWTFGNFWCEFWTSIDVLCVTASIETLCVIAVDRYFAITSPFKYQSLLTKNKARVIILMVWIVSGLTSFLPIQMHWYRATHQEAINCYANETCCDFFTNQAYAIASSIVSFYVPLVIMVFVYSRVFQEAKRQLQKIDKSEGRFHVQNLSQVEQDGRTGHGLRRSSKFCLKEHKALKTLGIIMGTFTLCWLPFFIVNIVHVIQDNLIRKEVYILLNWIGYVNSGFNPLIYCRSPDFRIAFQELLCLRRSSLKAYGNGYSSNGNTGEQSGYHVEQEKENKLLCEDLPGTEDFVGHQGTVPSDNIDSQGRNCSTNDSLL
Structure (SMILES),Potency [1],Potency [2],Potency [3],Potency [4],Potency [5],Potency [6],Potency [7],Potency [8],Potency [9],Potency [10],Potency [11],Potency [12],Potency [13],Potency [14],Potency [15],Potency [16],Potency [17],Potency [18],Potency [19],Potency [20]
Cc1cc(Cl)ccc1OCCCC(=O)O,inactive,inactive,inactive,inactive,inactive,inactive,inactive,inactive,inactive,inactive,inactive,inactive,inactive,inactive,inactive,inactive,inactive,,,
O=S(=O)(O)C(F)(F)C(F)(F)C(F)(F)C(F)(F)C(F)(F)C(F)(F)C(F)(F)C(F)(F)F,inactive and 61.1 µM (active),inactive and 61.1 µM (active),inactive,inactive,inactive,inactive,inactive,inactive,inactive,inactive,inactive,inactive,inactive,inactive,inactive,inactive,inactive,inactive,inactive,
O=C(O)CC[N+](=O)[O-],inactive,inactive,inactive,inactive,inactive,inactive,inactive,inactive,inactive,inactive,inactive,inactive,inactive,inactive,inactive,inactive,,inactive,inactive,
NC(=O)O,inactive,inactive,inactive,inactive,inactive,inactive,inactive,inactive,inactive,inactive,inactive,inactive,inactive,inactive,inactive,,inactive,inactive,inactive,
CCCCCCCCn1sccc1=O,1.22 µM (active) and 1.43 µM (active),612 nM (active) and 641 nM (active),inactive,inactive,inactive,inactive,inactive,40.9 µM (active) and inactive,4.09 µM (active) and 1.35 µM (active),40.9 µM (active) and 38.1 µM (active),inactive and 1.11 µM (active),inactive and 25.7 µM (active),inactive,inactive,inactive,42.8 µM (active),inactive,,,
N#CCCCCC#N,inactive,inactive,inactive,inactive,inactive,inactive,inactive,inactive,inactive,inactive,,inactive,,inactive,inactive,inactive,inactive,inactive,inactive,
CCCC(C)(COC(N)=O)COC(=O)NC(C)C (stereo not given),inactive,inactive,inactive,inactive,inactive,inactive,inactive,inactive,inactive,,inactive,inactive,inactive,inactive,inactive,inactive,inactive,inactive,inactive,inactive
Nc1ccc(Br)cc1,inactive,68.5 µM (active) and inactive,inactive,inactive,inactive,inactive,inactive,inactive,inactive,inactive,inactive,,inactive,inactive,,inactive,inactive,inactive,inactive,
C[C@H]1CCCC(=O)CCC/C=C/c2cc(O)cc(O)c2C(=O)O1,58.9 µM (active) and inactive,inactive,inactive,inactive,inactive,inactive,inactive,inactive,inactive,inactive,inactive,inactive,inactive,inactive,,,inactive,inactive,,
C=Cc1cccc(CCl)c1,inactive,inactive,inactive,inactive,inactive,inactive,inactive,inactive,inactive,inactive,inactive,inactive,inactive,inactive,inactive,inactive,inactive,inactive,inactive,
Cc1ncc2n1-c1ccc(Cl)cc1C(c1ccccc1F)=NC2,inactive,inactive,inactive,inactive,inactive,inactive,inactive,inactive,,inactive,inactive,,inactive,inactive,inactive,inactive,inactive,inactive,inactive,inactive
CCCCCCCCCCCCCl,inactive,inactive,inactive,inactive,inactive,inactive,inactive,inactive,,inactive,inactive,inactive,inactive,inactive,inactive,inactive,inactive,inactive,inactive,
O=[N+]([O-])c1ccccc1-c1ccccc1,inactive,inactive,inactive,inactive,inactive,inactive,inactive,,inactive,inactive,inactive,inactive,inactive,inactive,inactive,inactive,inactive,inactive,inactive,inactive
[N-]=[N+]=[N-],inactive,inactive,inactive,inactive,inactive,inactive,inactive,inactive,,inactive,inactive,inactive,inactive,inactive,inactive,inactive,inactive,inactive,,inactive
